Experimental data published in the supplement of paper PMC4683952.
Counter-ions that a name gives are not always drawn. In all, about 1,200 compounds went through this assay and about 50 (4%) showed activity. No stated cut-off is given here; in the data, all actives reach 1.3 or more but so do some inactives. What follows is part of a selection rich in actives, with near analogues and random picks from the rest.

What follows are compounds tested on Lgr5 (MarsCy1-Lgr5-EGFP, U2OS) (assay: cell-surface Lgr5 expression (SCi1 fluorescence, background-subtracted) relative to WT DMSO (fold of DMSO control); higher = more Lgr5 at the plasma membrane, active = hit call of the paper). Conditions: U2OS MarsCy1-Lgr5-EGFP stable; treatment time: overnight; 16 µM; library: Johns Hopkins Clinical Compound Library.

cell-surface Lgr5 expression, active:
CCN(CC)CCOc1ccc2c(c1)C(=O)c1cc(OCCN(CC)CC)ccc1-2 [Tilorone dihydrochloride] 1.62
S=c1[nH]cnc2nc[nH]c12 [6-Mercaptopurine monohydrate] 1.67
COc1ccc2cc3[n+](cc2c1OC)CCc1cc2c(cc1-3)OCO2 [Berberine] 1.64
C=CCOc1ccccc1OCC(O)CNC(C)C (stereo not given) [Oxprenolol] 1.42
NS(=O)(=O)c1ccc(C(=O)O)cc1 [Carzenide (4-Carboxybenzenesulfonamide, 97%)] 1.3
CCc1cc(Cl)c(OC)c(C(=O)NC[C@@H]2CCCN2CC)c1O [Eticlopride hydrochloride (S)] 1.52

cell-surface Lgr5 expression, inactive:
Nc1ccn([C@@H]2CS[C@H](CO)O2)c(=O)n1 [Lamivudine] 0.724
COc1cc2c(cc1OC)C(=O)C(CC1CCN(Cc3ccccc3)CC1)C2 (stereo not given) [Donepezil hydrochloride] 0.531
C[N+](C)(C)CCO.O=C([O-])CC(O)(CC(=O)O)C(=O)O [Choline dihydrogen citrate] 0.803
CCOC(=O)[C@H](CCc1ccccc1)N[C@@H](C)C(=O)N1Cc2ccccc2C[C@H]1C(=O)O [Quinapril] 1.13
O=C([O-])[O-].[Li+].[Li+] [Lithium carbonate] 0.278
N=C(N)NC(=N)NCCc1ccccc1 [Phenformin hydrochloride] 0.756
O=S(=O)([O-])[O-].[Fe+2] [Ferrous sulfate] 0.888
CCCOc1ccc(C(=O)OCCN(CC)CC)cc1N [Proparacaine] 1.22
CCCCOc1cc(C(=O)OCCN(CC)CC)ccc1N [Benoxinate] 0.987
Cl.Cl.NCCN [Ethylenediamine dihydrochloride] 1.05
COC(=O)[C@H](Cc1ccccc1)NC(=O)[C@@H](N)CC(=O)O [Aspartame] 0.834
C[C@H](CCC(=O)O)[C@H]1CC[C@H]2[C@@H]3[C@@H](O)C[C@@H]4C[C@H](O)CC[C@]4(C)[C@H]3CC[C@]12C [Ursodiol (Ursodeoxycholic acid)] 0.801
Nc1nc2[nH]cnc2c(=S)[nH]1 [Thioguanine (2-amino,6-mercaptopurine)] 0.849
COc1ccc(CN2CCN(C(c3ccc(F)cc3)c3ccc(F)cc3)CC2)c(OC)c1OC [Lomerizine HCl] 1.15
O=C[O-].[Na+] [Sodium formate] 0.903
C=N[C@@H](C(=O)N[C@@H]1C(=O)N2[C@@H]1SC(C)(C)[C@@H]2C(=O)O)c1ccccc1 [Metampicillin] 0.953
N.N.O=S(=O)(O)O [Ammonium sulfate] 0.987
COc1ccc2cc3[n+](cc2c1OC)CCc1cc2c(cc1-3)OCO2 [Berberine bisulfate] 1.47
O.O.O.O.O.O.[Cl-].[Cl-].[Sr+2] [Strontium chloride hexahydrate] 1.29
COc1cccc2c1C(=O)c1c(O)c3c(c(O)c1C2=O)C[C@@](O)(C(=O)CO)C[C@@H]3O[C@H]1C[C@H](N)[C@H](O)[C@H](C)O1 [Doxorubicin] 0.634
O=C(Nc1ccc(Cl)cc1)Nc1ccc(Cl)c(Cl)c1 [Trilocarban (3,4,4'-Trichlorocarbanilide, 99%)] 0.931
COc1ccccc1OCC(O)CO (stereo not given) [Guaifenesin] 1.27
COc1ccccc1OCC(O)CO (stereo not given) [Guaifenesen (Guaiacol glyceryl ether)] 1.11
CC(C)NCC(O)COc1cccc2ccccc12 (stereo not given) [Propranolol] 1.07
COC(=O)CCc1ccc(OCC(O)CNC(C)C)cc1 (stereo not given) [Esmolol] 1.29
Nc1nc(O)c2ncn(CCC(CO)CO)c2n1 [Penciclovir] 0.791
CC(=O)[O-].CC(=O)[O-].[Mg+2] [Magnesium acetate] 0.917
CN(C(=O)C(Cl)Cl)c1ccc(OC(=O)c2ccco2)cc1 [Diloxanide furoate] 1.05
CC1(C)S[C@@H]2[C@H](NC(=O)C3(N)CCCCC3)C(=O)N2[C@H]1C(=O)O [Cyclacillin] 0.994
CC(=O)N(O)CCCCCNC(=O)CCC(=O)N(O)CCCCCNC(=O)CCC(=O)N(O)CCCCCN [Deferoxamine mesylate] 0.865
CCCN(CCC)S(=O)(=O)c1ccc(C(=O)O)cc1 [Probenecid] 1.01
Nc1ccc(C(=O)O)cc1 [4-Aminobenzoic acid, sodium salt,99%] 0.905
Oc1c(I)cc(Cl)c2cccnc12 [Clioquinol] 1.18
CCCCCCN(C)C [N,N-Dimethylhexylamine] 1.05
O=NN(CCCl)C(=O)NC1CCCCC1 [Lomustine] 1.37
CCC(=O)O[C@H]1[C@H](O[C@@H]2[C@@H](C)[C@H](O[C@H]3C[C@@](C)(OC)[C@@H](O)[C@H](C)O3)[C@@H](C)C(=O)O[C@H](CC)[C@@](C)(O)[C@H](O)[C@@H](C)C(=O)[C@H](C)C[C@@]2(C)O)O[C@H](C)C[C@@H]1N(C)C [Erythromycin estolate] 0.567
CCOc1ccc2nc(S(N)(=O)=O)sc2c1 [Ethoxzolamide (6-Ethoxy-2-benzothiazolesulfonamide)] 1.15
CCN1CCCC1CNC(=O)c1cc(S(N)(=O)=O)ccc1OC (racemic) [Sulpiride (+/-)-] 1.07
O=C([O-])C(=O)[O-].O=C([O-])C(=O)[O-].O=C([O-])C(=O)[O-].[Ce+3].[Ce+3] [Cerium oxalate] 1.08
